Test [1] concerns the target T1, Aspartate--tRNA(Asp/Asn) ligase (Mycobacterium tuberculosis (strain ATCC 25618 / H37Rv)) (UniProt P9WFW3). Note: in the data most compounds retested in dose-response had high values.
T1 sequence (whole entry): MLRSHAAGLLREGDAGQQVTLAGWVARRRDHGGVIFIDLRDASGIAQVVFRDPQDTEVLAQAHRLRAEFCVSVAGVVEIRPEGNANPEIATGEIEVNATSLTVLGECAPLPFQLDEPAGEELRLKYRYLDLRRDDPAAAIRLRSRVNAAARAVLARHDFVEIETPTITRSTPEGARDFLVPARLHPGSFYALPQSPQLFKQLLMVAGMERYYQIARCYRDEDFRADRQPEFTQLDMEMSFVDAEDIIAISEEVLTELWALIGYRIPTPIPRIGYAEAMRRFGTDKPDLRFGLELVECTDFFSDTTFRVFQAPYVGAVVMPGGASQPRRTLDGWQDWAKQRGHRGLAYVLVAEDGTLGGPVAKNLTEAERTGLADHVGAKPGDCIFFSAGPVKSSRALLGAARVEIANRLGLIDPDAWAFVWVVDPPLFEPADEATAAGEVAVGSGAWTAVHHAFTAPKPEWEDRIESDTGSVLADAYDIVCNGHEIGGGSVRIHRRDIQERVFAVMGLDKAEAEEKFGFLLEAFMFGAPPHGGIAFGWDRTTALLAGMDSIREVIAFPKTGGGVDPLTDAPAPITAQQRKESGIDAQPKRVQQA
Briefly: Assay for Asp RNA synthetase-1 from Mycobacterium tuberculosis. It counts as functional. Also noted: scale not given: direction of the effect not stated beside the values. The following applies: 30 µM.

Test [2] has as its target Shiga toxin 2 (Escherichia coli O157:H7) (UniProt P09385+P09386). As to the kind of experiment: E. coli 0.157:H7 Shiga Toxin SOP - stx2 screening assay. It counts as functional. Also noted: scale not given: direction of the effect not stated beside the values. As to conditions: 30 µM.

With `CC(C)(C)n1ncc2c1NC(=O)CC2c1ccsc1` (stereo not drawn), the Percent Effect in test [1] is 2.57%; in test [2], -10.8%.

For the compound `Cc1nc(CCN(C)C(=O)C2COc3ccccc3C2)no1` (stereo not drawn), the Percent Effect in test [1] is 0.743%; in test [2] it was -10.1%.

Regarding `CS(=O)(=O)Cc1ccc(CNC(=O)c2cccnc2O)cc1`, the Percent Effect in test [1] was -6.68%; in test [2] it was -14.2%.

For the compound `CN1CCN(C(=O)c2ccc(=O)n(C)c2)c2ccccc21`, the Percent Effect was -7.61% in test [1] and -16.6% in test [2].

For `O=C(NCCN1CCCCC1)c1nc(-c2ccc3cc[nH]c3c2)no1`, the Percent Effect in test [1] was 6.42%; in test [2] it was -77.4%.

On to `CS(=O)(=O)N1CCOC2(CCCN(c3cnccn3)C2)C1` (stereo not drawn), for which the Percent Effect in test [1] was -5.91%; in test [2], -3.98%.

As to `CN(CCc1ccccc1)Cc1cc(C(=O)N2CCCC2(C)C)no1`, the Percent Effect in test [1] is 0.433%; in test [2] it was -34.7%.

Turning to `Cc1occc1C(=O)N1CCC2(CC1)CC(c1cccnc1)C(=O)N2C` (stereo not drawn), the Percent Effect is -1.22% in test [1] and -20.1% in test [2].

As to `CN(C)C(=O)COCc1cncc2c1CCN(Cc1nccn1C)C2`, the Percent Effect in test [1] was 10.5%; in test [2], -47.9%.

For `O=C(CCn1cnnc1)N1CCCC(c2ncc[nH]2)C1` (stereo not drawn), the Percent Effect in test [1] was 5.32%; in test [2] it was -29.4%.

In the case of `CCOC(CC)C(=O)NCCC(=O)N1CCN(c2ccccn2)CC1` (stereo not drawn), the Percent Effect in test [1] is 2.61%; in test [2], -11.4%.

With `Fc1ccc(CN2CCO[C@H]3[C@H](OCC4CC4)CC[C@@H]32)cc1`, the figures for the Percent Effect in test [1] and in test [2] were -1.08% and 3.83%, respectively.

On to `Cn1ccc(C(=O)NCc2cccc(CN3CCCC3)c2)cc1=O`, for which the Percent Effect in test [1] is 1.53%; in test [2], -46.4%.

As for `Cc1cc(C)c2c(c1)C1(CC(=O)Nc3c1cnn3C(C)C)C(=O)N2` (stereo not drawn), the Percent Effect was 1.68% in test [1] and 1.39% in test [2].

Take `Cn1cnnc1S(=O)(=O)C1CCN(S(=O)(=O)C2CC2)CC1`: the values for the Percent Effect in test [1] and in test [2] were -0.604% and -7.38%, respectively.

Turning to `O=C(CCCOc1ccc(F)cc1F)N1CCCC1Cn1cccn1` (stereo not drawn), the Percent Effect was -7.61% in test [1] and 17.6% in test [2].

Regarding `CN(C)C(=O)CN1C[C@@H]2CC[C@H](C1)N(C(=O)CCn1cncn1)C2`, the Percent Effect is 1.04% in test [1] and -6.26% in test [2].

Take `CS(=O)(=O)CCC(=O)Nc1cnn(-c2ccccc2Cl)c1`: the values for the Percent Effect in test [1] and in test [2] were -3.18% and -52.3%, respectively.

`COc1cc(C(=O)N2CCC(c3n[nH]c(C4CC4)n3)CC2)ccc1C`: the Percent Effect in test [1] is -0.859%; in test [2] it was 3.06%.

Consider `COc1c(CNCc2cccc(Cn3ccnc3)c2)c(C)nn1C`, for which the Percent Effect in test [1] amounted to 7.35%; in test [2], 14.4%.

Regarding `Cc1nc(CN2CCCC(CCc3c(F)cccc3F)C2)c[nH]1` (stereo not drawn), the Percent Effect is -1.36% in test [1] and -14.3% in test [2].

Regarding `Cc1ccc(N2CCCC(NCC(=O)NCC3CC3)C2)nn1` (stereo not drawn), the Percent Effect in test [1] was -5.2%; in test [2] it was -32.6%.

Turning to `CC(C)(C)C(=O)NCCC(=O)NC(C)(C)c1ccc2c(c1)OCCO2`, the Percent Effect in test [1] was 1.41%; in test [2], -2.07%.

Regarding `CCc1nc2n(n1)CC(NCC(=O)Nc1nccs1)CC2` (stereo not drawn), the values for the Percent Effect in test [1] and in test [2] were -2.71% and 2.48%, respectively.

Consider `COCCNC(=O)c1ccc(C)c(-n2cccc2)c1`, for which the Percent Effect in test [1] was -0.779%; in test [2], -6.48%.

Take `CN(Cc1ccco1)[C@@H]1CN(C(=O)c2ccnnc2)[C@@H]2CCCO[C@H]12`: the Percent Effect is -2.73% in test [1] and -1.33% in test [2].

Consider `CC(C)[C@H](NC(=O)NC1CCS(=O)(=O)C1)C(=O)Nc1cccnc1` (stereo partly drawn), for which the Percent Effect was -0.929% in test [1] and -52.8% in test [2].

In the case of `CCCN(CC(=O)NC)C(=O)c1ccc(-c2ccsc2)nc1C`, the Percent Effect in test [1] was -3.29%; in test [2] it was -2.59%.

As for `COCCCC(=O)NS(=O)(=O)c1ccc2c(c1)OCCCO2`, the Percent Effect in test [1] is -1.35%; in test [2], 23.1%.

Consider `CC(C)(C)C(=O)Cn1nc(-c2ccccc2F)ccc1=O`, for which the Percent Effect was -2.79% in test [1] and -9.41% in test [2].

For the compound `COc1ccc(OCc2nc(C(=O)N3CC[C@H](O)[C@@H](O)C3)co2)cc1`, the Percent Effect was -0.903% in test [1] and 8.98% in test [2].

As for `O=C(NCc1cccs1)C1CN(C(=O)c2cccs2)CC12CCOCC2` (stereo not drawn), the Percent Effect in test [1] turned out to be 6.61%; in test [2] it was 5.39%.

In the case of `COCC1CCCN(C(=O)c2cc(Cn3ccc4ccccc43)[nH]n2)C1` (stereo not drawn), the Percent Effect in test [1] is 9.18%; in test [2], -24.9%.

As for `O=S(=O)(c1cccnc1)N1CCN(CCn2ccnc2)CC1`, the Percent Effect in test [1] was -4.66%; in test [2], -38.1%.

Take `CCc1cc(=O)[nH]c2nnc(SCC(=O)OC)n12`: the Percent Effect in test [1] is -8.74%; in test [2], -6.54%.

`Cc1ccc(CCC(=O)N2CCCC(n3cncn3)C2)c(C)c1` (stereo not drawn): the Percent Effect in test [1] is -4.98%; in test [2], 10.1%.

Consider `Cc1noc([C@H]2C[C@@H]3CCN(C(=O)C4CCOCC4)C[C@H]3O2)n1`, for which the Percent Effect in test [1] is 1.08%; in test [2], -0.561%.

As to `CN(CC1CN(Cc2cn3ccsc3n2)CCO1)c1cccnn1` (stereo not drawn), the Percent Effect in test [1] was -3.78%; in test [2] it was -9.36%.

For the compound `CS(=O)(=O)NCC1CCCN(C(=O)Nc2ccccc2Cl)C1` (stereo not drawn), the Percent Effect in test [1] was -5.99%; in test [2], 10.6%.

As for `Cn1c(Cn2ccnc2)nnc1C1CCN(Cc2cccnc2N)CC1`, the Percent Effect in test [1] is -2.34%; in test [2] it was -12.5%.

As to `O=C(NCCc1ccccc1)C1CCC(Cn2cnnn2)CC1` (stereo not drawn), the Percent Effect in test [1] was -4.3%; in test [2], -20.1%.

`CN(C)C(=O)N1CCOCC2(CCN(c3ccccn3)C2)C1` (stereo not drawn): the Percent Effect in test [1] was 1.11%; in test [2], -15.4%.

Regarding `CC(C)(C)C(O)CN1CCN(C(=O)c2cccc3ncccc23)CC1` (stereo not drawn), the Percent Effect in test [1] was 0.278%; in test [2], -208%.

Regarding `Cn1ccc(NC(=O)Cc2cccc(F)c2)n1`, the Percent Effect was 3.36% in test [1] and -9.92% in test [2].

For `Cc1noc(Cl)c1CC(=O)N1CCCC(n2cccn2)C1` (stereo not drawn), the Percent Effect in test [1] is 2.08%; in test [2], 32.6%.

As to `Cc1nccc(-c2cccc(NCC(=O)N3CCCCCCC3)c2)n1`, the Percent Effect in test [1] stood at 1.07%; in test [2] it was 18.8%.

`Cn1cc(C[C@H]2[C@@H](O)CCN2C(=O)C2CC=CC2)cn1`: the values for the Percent Effect in test [1] and in test [2] were 7.16% and -21.6%, respectively.

For `COc1ccccc1CC(=O)N1CC[C@@]2(CCCO2)[C@@H](OC)C1`, the figures for the Percent Effect in test [1] and in test [2] were 4.54% and 52.7%, respectively.

As to `COCC(C)N(C)C(=O)c1nc(S(C)(=O)=O)n2ccccc12` (stereo not drawn), the Percent Effect was -0.433% in test [1] and -13.2% in test [2].

The values above are taken from ChEMBL document CHEMBL3988442, “University of Dundee, Small-Polar-MMV Screening Library” (2021).
